Out of some 50,000 compounds screened, about 800 (1.6%) showed an effect of 50% or more. What follows is part of a selection rich in strong results, with near analogues and random picks from the rest.
These molecules were tested against Bcl-2-like protein 10 (Homo sapiens) (UniProt Q9HD36) (assay: TR3 peptide-Bcl-B binding displacers, biochemical primary FP assay, phenotype converters (AID 1240;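 also: 0% = Bcl-B with tracer peptide and DMSO and 100% = tracer peptide lacking Bcl-B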)). Conditions: GST-Bcl-B / FITC-TR3 peptide fluorescence polarization; stronger effect = higher value; compound at 3.75 mg/L.
Chain of Bcl-2-like protein 10 (Homo sapiens) (Q9HD36 whole entry, looked up): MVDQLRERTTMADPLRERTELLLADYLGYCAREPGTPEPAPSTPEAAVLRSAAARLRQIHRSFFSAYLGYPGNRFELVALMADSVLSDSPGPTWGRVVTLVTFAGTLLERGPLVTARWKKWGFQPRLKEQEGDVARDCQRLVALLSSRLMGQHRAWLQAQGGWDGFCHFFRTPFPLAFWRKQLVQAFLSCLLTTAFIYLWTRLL

SMILES | displacement [%]
Cn1c(=O)cc2c3c(c(Nc4cccc(Cl)c4)ccc31)C(=O)c1ccccc1-2 | 15.7
CC(C)(C)c1cc(/C=N/Nc2nnc3c(n2)[nH]c2ccccc23)cc(C(C)(C)C)c1O | 4.8
CCOc1ccccc1N(CC(=O)NC1CCCCC1)S(=O)(=O)c1ccccc1 | 10.8
NC(=O)COc1ccc(/C=N/NS(=O)(=O)c2ccccc2)cc1 | 0.2
Nc1ccc2[nH]nc3c2c1C(=O)c1ccccc1-3 | 104
C=CCOc1ccc(/C=C2\SC(=S)N(c3ccc(OC)cc3)C2=O)cc1OC | 6.7
CCOC(=O)C1=C(O)/C(=C/c2ccc(N(C)C)cc2)SC1=Nc1ccc([N+](=O)[O-])cc1 | 15.5
Cc1oc2ccc(OCc3c(F)cccc3Cl)cc2c1C(=O)O | 11.7
Cc1no[n+]([O-])c1COc1cccc(/C=C2\SC(=S)NC2=O)c1 | -27.6
CCOC(=O)C1=C(C)N=c2s/c(=C\c3ccc(O)c(OC)c3)c(=O)n2C1c1ccc(N(C)C)cc1 (centres undefined) | -13.9
CCCCN(CCCC)S(=O)(=O)c1ccc(C)cc1 | -6.8
O=C(/C=C\Nc1ccc(Br)cn1)c1ccc(Cl)cc1 | 61.9
CCOC(=O)c1nc(NC(=O)/C=C/c2ccco2)sc1C | 73.7
Cc1ccc(C(=O)NC(NC(=S)Nc2ccccc2Cl)C(Cl)(Cl)Cl)cc1 (centres undefined) | -10.7
C/C(=N\OC/C(O)=C(\C#N)c1nc2ccccc2[nH]1)c1ccc(Br)cc1 | 46.6
COc1ccc(CC(=O)Nc2sc3c(c2C(=O)Nc2ccccc2Cl)CCCC3)cc1 | -9.7
O=C1C(C=NCc2ccc(Cl)c(Cl)c2)=C(O)c2ccccc21 | 2.5
FC(F)(F)c1cccc(NC(=S)NCc2ccc3c(c2)OCO3)c1 | -6.8
O=C1/C(=C/c2ccc(-c3cc(Cl)ccc3Cl)o2)SC(=S)N1Cc1ccco1 | 14.1
COc1ccc(NC(=O)CN(c2ccc(Cl)cc2)S(C)(=O)=O)c(OC)c1 | 10.7
CC1(C)CC(NC(=S)Nc2cccc(Cl)c2)CC(C)(C)N1 | -3.3
COc1ccc(C2=C/C(=C/c3ccccc3OC)C(=O)O2)cc1 | 85.1
O=C(O)c1ccc(NC(=O)c2ccc(Cl)cc2)cc1 | -3.6

SMILES | displacement [%]
CCCCCOC(=O)C1=C(C)NC(=O)NC1c1ccc(Br)cc1 (centres undefined) | 8.5
O=c1oc(-c2ccccc2Cl)nc2ccc(-c3ccc4nc(-c5ccccc5Cl)oc(=O)c4c3)cc12 | 11.6
Cc1c(NC(=O)c2cccs2)cccc1-c1nc2ncccc2o1 | 3.8
Oc1c(Cl)cc(Cl)cc1C=Nc1cccc(C(F)(F)F)c1 | 2.4
C=CCc1ccccc1OCCn1cc(/C=C2/SC(=S)NC2=O)c2ccccc21 | 5.8
C=C1CSc2nc(=O)c3c4c(sc3n21)CCC4 | 11.7
Cc1nc2cc(N=Cc3ccccc3O)ccc2n1C | 12.7
N#Cc1c(N)sc2c1CCN(Cc1ccccc1)C2 | 3.4
Nc1c(C(=O)C2CC2)sc2nc(-c3cccs3)cc(C(F)(F)F)c12 | 52.1
COC(=O)C(NS(=O)(=O)c1ccccc1)C(C)C (centres undefined) | -12
O=C(Cn1cc(/C=C2\SC(=O)NC2=O)c2ccccc21)Nc1ccccc1 | -4.9
COc1ccc(/C(N)=N/OC(=O)c2ccc(C)cc2)cc1 | -20.8
Cn1c2ccccc2c2cc(C3Nc4ccccc4C(=O)N3Cc3ccco3)ccc21 (centres undefined) | 10.3
Clc1ccc(-c2ccc(/C=C\c3nc4ccccc4o3)o2)cc1 | 95.3
CCOC(=O)C1=C(C)N=c2s/c(=C\c3ccc(N(C)C)o3)c(=O)n2C1c1ccc(F)cc1 (centres undefined) | -22.6
Cc1cc(C)c2nc3s/c(=C\c4ccc([N+](=O)[O-])cc4)c(=O)n3c2c1 | -6.3
CCOC(=O)C(=C/C=C1/Sc2ccccc2N1C)C(=O)OCC | 131
CN1CCc2c(sc3c2C(=O)NC(c2ccc(Cl)s2)N3)C1 (centres undefined) | 4
Cn1cc(/C=C/c2nc3ccccc3c(=O)n2Cc2ccccc2)c2ccccc21 | 136
Cc1ccc(C=C2C(=O)NC(=O)N(c3cccc(Cl)c3)C2=O)s1 | 87.1
COc1ccc(CCN2C(=O)/C(=C\c3ccc(C(C)C)cc3)SC2=S)cc1OC | -0.4
Cc1ccc(N2C(=O)NC(=O)/C(=C\c3ccc(C)s3)C2=O)cc1 | 13.4
COC(=O)c1sccc1NC(=O)/C=C/c1ccc([N+](=O)[O-])cc1 | 5.4

SMILES | displacement [%]
Cc1ccc(OCC(=O)N/N=C\c2ccc(-c3ccc(Cl)cc3)o2)cc1 | 38.4
Cc1c(O)nc(Nc2nc(C)c3ccccc3n2)[nH]c1=O | 9
CCOc1c(Br)cc(/C=C2N=C(/C=C/c3ccccc3)OC/2=O)cc1OC | 105
NC(=O)c1cc(NC(=O)c2cc3ccccc3cc2O)cc(C(N)=O)c1 | -4.2
COC(=O)c1ccc(NC(=O)c2ccoc2C)cc1 | -2.7
Cc1ccc(C(=O)Nn2c(O)c(C3=c4ccccc4=NC3=O)sc2=S)cc1 | -18.6
C=CCn1c(SCCC)nc2sc3c(c2c1=O)CCc1ccccc1-3 | 0.4
Cc1ccc(/C=C/C(=O)Nc2ccc(C)c([N+](=O)[O-])c2)o1 | 62
Cc1ccc2nc(SCc3ccc([N+](=O)[O-])cc3)nc(C)c2c1 | -7.5
O=C(Nc1c(C(=O)N2CCC(Cc3ccccc3)CC2)cnn1-c1ccccc1)c1cccc(F)c1 | 3.5
O=C1C(=Cc2ccc(I)o2)C(=O)c2ccccc21 | 37.1
O=C(CN1C(=O)CCC1=O)NCCc1ccccc1 | -5.5
COc1ccc(N2C(=O)/C(=C/c3ccc(-c4ccccc4[N+](=O)[O-])o3)SC2=S)cc1 | 11.9
Cc1ccc(/C(O)=C2\C(=O)C(=O)N(c3nncs3)C2c2cccc(Br)c2)cc1 (centres undefined) | 18.7
O=c1c2c(nc3cc(-c4ccco4)[nH]n13)CCS2 | 78.9
C=CCN1C(=O)/C(=C\c2ccc(-c3ccccc3Cl)o2)SC1=S | 149
COc1cccc(NC(=O)CCN2C(=O)/C(=C/c3ccc(C)cc3)SC2=S)c1 | 39.1
O=C(NCc1ccccn1)C(=O)Nc1ccccc1F | -20.9
COc1ccc(C(=O)Nc2sc3c(c2C#N)CCCCC3)cc1 | -3.4
N#C/C(=C\c1ccc(-c2ccc(Cl)cc2)o1)c1ccc(Cl)cc1 | 123
O=C(CCN1C(=O)/C(=C/c2ccc(F)cc2)SC1=S)Nc1cc([N+](=O)[O-])ccc1O | 25.6
O=C(Nc1cccc(Oc2ccc3c(c2)C(=O)N(c2ccccc2)C3=O)c1)c1cccc([N+](=O)[O-])c1 | 12.7
Cc1ccccc1NC(=O)c1ccc2ccccc2n1 | -3.8

SMILES | displacement [%]
O=C(/C=C/c1ccc(-c2ccccc2[N+](=O)[O-])o1)c1cc2ccccc2o1 | 44.1
CCc1nn2c(N)c(C=C3C=CC(=O)C=C3)c(=O)nc2s1 | 1.9
Cc1cccc(/C=C2/SC(=S)N(CN3CCCCC3)C2=O)c1 | 11.3
Cc1ccc(OCCCN2CCN(C)CC2)c(C(C)(C)C)c1 | -8
COc1ccc(N2C(=O)NC(=O)/C(=C\c3cc(C)n(-c4ccc(N5CCOCC5)cc4)c3C)C2=O)cc1 | 15.9
CCOc1ccc(N2C(=O)C3CC=CCC3C2=O)cc1 (centres undefined) | 14.7
O=c1c2ccccc2nc(/C=C/c2c[nH]c3ccccc23)n1-c1cccc([N+](=O)[O-])c1 | -2.2
O=C(Nc1ccc(F)c(Cl)c1)c1cc([N+](=O)[O-])ccc1Cl | -10.3
Cc1ccc(C(=O)c2cccc(NC(=O)CC(C)C)c2)cc1C | 12.1
O=C1NC(=S)N/C1=C/c1ccc(Oc2ccc(C(F)(F)F)cc2[N+](=O)[O-])c(Cl)c1 | 88.3
Cn1c(CNc2ccccc2O)nc2ccccc21 | 0.7
Cc1cc(/C=C2/NC(=O)NC2=O)c(C)n1-c1cccc(Cl)c1 | 10
O=C(N=Nc1c(O)[nH]c2ccc(Br)cc12)c1ccc([N+](=O)[O-])cc1 | 6.8
CCN1C(=O)/C(=C\c2ccc(C)cc2)C(C(=O)OC)=C1C | 86.2
COc1ccc(C(=O)Nc2ccc(O)c(-c3nc4cc(Cl)ccc4o3)c2)cc1 | 40.1
Cc1cc(OCCN2CCCC2)ccc1Cl | -2.8
O=C(c1ccccc1)N1CCN(c2nc(-c3ccccc3)c3cc(Cl)ccc3n2)CC1 | 10.6
C=CCN1C(=O)/C(=C\c2ccc(-c3ccc(Cl)c(Cl)c3)o2)SC1=S | 50.1
N/C(=N\c1nc2ccccc2o1)NC(=O)c1ccccc1 | -10.3
COc1cc2nc(-c3ccc([N+](=O)[O-])cc3)oc(=O)c2cc1OC | 78

— PubChem BioAssay AID1240 (Sanford-Burnham Center for Chemical Genomics, 2008)
